FBPA Giardia inh: qHTS Assay for Inhibitors of Fructose-1,6-bisphosphate Aldolase from Giardia Lamblia; A8B2U2; purified Giardia FBPA; Potency, µM (top dose mostly 59.6 µM), for the others: top-dose activity, negative = inhibition, most hits filed as inhibitors; 290,000 compounds, 0.71% hits; AID 2451, 2010; note: potency is the fitted concentration of half-maximal effect; % is set by controls: 0 for no effect and ±100 for the full control effect; nearly all actives have a fitted effect of over 55% in size
Target sequence (A8B2U2 whole entry, looked up): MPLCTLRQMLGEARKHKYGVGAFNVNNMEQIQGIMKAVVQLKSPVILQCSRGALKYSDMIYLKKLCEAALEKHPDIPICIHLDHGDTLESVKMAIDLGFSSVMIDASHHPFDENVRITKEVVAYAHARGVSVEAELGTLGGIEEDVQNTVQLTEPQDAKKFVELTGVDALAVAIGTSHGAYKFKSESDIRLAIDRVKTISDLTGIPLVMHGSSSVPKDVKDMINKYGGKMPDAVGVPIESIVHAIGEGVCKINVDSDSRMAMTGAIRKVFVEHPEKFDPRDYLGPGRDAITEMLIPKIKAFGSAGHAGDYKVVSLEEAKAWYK
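40 nM FBPA preincubated 10 min at RT with compound (up to 57.5 uM final), then substrate plus GAPDH/TPI/NAD/arsenate coupling and diaphorase/resazurin added. Fluorescence read after 20 min at RT, 525/598 nm.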
Shiga toxin inh: A qHTS for Small Molecule Inhibitors of Shiga Toxin; Vero cells, Shiga toxin protein synthesis inhibition reporter; inhibition, % at 38.7 µM; 290,000 compounds, 9.2% hits; AID 2315, 2010; in the data active = inhibition mostly above about 28%, no sharp cut-off; inactive = mostly below about 43%; note: 0% is about no effect
NS1 inh: qHTS Assay for Inhibitors of Influenza NS1 Protein Function | Potency, µM (doses to about 46.1 µM), for the others: at the highest dose activity, positive = more growth | AID 2326, 2010 | 270,000 compounds, 0.4% hits; calls by dose curve; note: potency is the fitted concentration of half-maximal effect; actives are rising curves; nearly all actives have a fitted effect of over 50% in size
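In this qHTS, NS1 from influenza A is expressed in budding yeast, where it slows growth. Cells are switched from glucose to 2% galactose medium (pH 6.0, -URA), treated with compound, and growth recovery is read at OD600.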
Pf growth 48h: Primary qHTS for delayed death inhibitors of the malarial parasite plastid, 48 hour incubation; P. falciparum luciferase growth in erythrocytes, 48 h; Potency, µM (highest dose often 28.7 µM), without a hit: at the highest dose activity change, negative = inhibition, hits mostly inhibitors; 310,000 compounds, 5.9% hits; AID 504832, 2011; note: potency is the fitted concentration of half-maximal effect; % is set by controls: 0 for no effect and ±100 for the full control effect
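Luciferase-expressing P. falciparum in infected erythrocytes (2% hematocrit, 0.1% parasitemia final) in RPMI 1640/0.5% Albumax were exposed to compound for 48 hours at 37 C, 5% CO2; growth read as luminescence.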
Cycloheximide cs: Cycloheximide Counterscreen for Small Molecule Inhibitors of Shiga Toxin; cell reporter, cycloheximide protein synthesis inhibition counterscreen; max response, %; 300,000 compounds, 12% hits; AID 2314, 2010; in the data active = max response mostly above about 13%, no sharp cut-off; inactive = mostly below about 14%; note: read at 38.3 µM for the half of the compounds with a filed dose; 0% is about no effect
Pf growth 96h: Primary qHTS for delayed death inhibitors of the malarial parasite plastid, 96 hour incubation; P. falciparum luciferase reporter growth, 96 h; Potency, µM (highest dose often 28.7 µM), for the others: at the highest dose activity change, negative = inhibition, usual class: inhibitors; 320,000 compounds, 6.9% hits; AID 504834, 2011; note: potency is the fitted concentration of half-maximal effect; % is set by controls: 0 for no effect and ±100 for the full control effect
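96 h incubation, 37 C, 5% CO2, of luciferase-reporter P. falciparum-infected RBCs (2% hematocrit, 0.05% parasitemia final) with test compounds; endpoint luminescence.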
The depositor's hits bear a star; i = inactive; ? = inconclusive; / = no result shown; [ ] = remark or other dose. In the library only some 21% were active in any assay of this set; here they are far more common. Unless noted, calls come from the whole dose curve; as a rule, active = well fitted curve in the direction sought with a large enough effect; inconclusive = small, poorly fitted or top-dose-only effect, or another doubt; inactive = no such curve, though single readings can be large; an effect the other way counts as inactive or inconclusive.

SMILES	FBPA Giardia inh	Shiga toxin inh	NS1 inh	Pf growth 48h	Cycloheximide cs	Pf growth 96h
Cc1nn(C)c(C(=O)NC(=S)Nc2ccccc2Br)c1Cl	/	17	-1%	12%	22*	51%
O=C(/C=C/c1ccc(Br)cc1)c1ccc(NC(=O)c2ccco2)cc1	-1%	14	5%	-1%	27*	26%
CCCC(=O)Nc1cc(-c2nc3ncccc3o2)ccc1C	2%	-2	-3%	?	-3	11%
Cc1ccc(NC(=O)CCCN2C(=S)NC(C)(C)CC2C)cc1 (configuration not stated)	-11%	-8	/	3%	1	0%
CCOC(=O)N1CCN(S(=O)(=O)c2ccc(C(=O)Nc3nc4ccc(F)cc4s3)cc2)CC1	2%	-9	14%	-7%	1	?
CN(CCCNC(=O)c1ccc(CS(=O)c2ccc(Br)cc2)o1)Cc1ccccc1 (configuration not stated)	/	-7	-2%	-20%	-8	?
CN(C)S(=O)(=O)c1ccc(N2CCCC2)c(C(=O)Nc2ccccc2Br)c1	/	/	/	13µM*	/	15µM*
Cc1cccc(OCC(=O)Nc2ccc3oc(=O)ccc3c2)c1	-8%	17	-3%	24%	14	-1%
O=C(NC(=S)Nc1ccc2ncccc2c1)c1ccccc1	?	75*	/	312%	52*	56%
Cc1ccc(S(=O)(=O)N2[C@@H](c3ccc(F)cc3)C(C(=O)O)=CC[C@H]2c2ccc(Cl)cc2)cc1	/	/	/	7%	/	25%
Clc1cccc(CN2C3=NCCCN3c3ccccc32)c1	-5%	1	-1%	-17%	-3	?
COc1cccc2nc(-c3cccs3)nc(NN3C(=O)C=C(C)C3=O)c12	-18%	32	/	/	26	/
O=C(N/C=C/n1cnc2cc(C(F)(F)F)ccc21)c1ccccc1F	3%	-12	/	-19%	-5	0%
COc1ccc(Nc2nc(NCc3ccco3)nc(N/N=C/c3ccccc3)n2)cc1	12%	10	23%	1.9µM*	12	128%
COCc1cc(C)nc(SCC(=O)NCc2ccco2)c1C#N	0%	-10	5%	3%	1	9.3µM*
CC(=O)Nc1ccc(NC(=O)C(C)OC(=O)CN2C(=O)C3CCCCC3C2=O)cc1 (configuration not stated)	/	/	/	5%	/	25%
c1ccc(CN2COc3c(ccc4c5c(ccc34)CN(Cc3ccccc3)CO5)C2)cc1	/	/	-3%	/	/	/
CCOc1ccc(C2C=C(c3ccc(F)cc3)Nc3ncnn32)cc1 (configuration not stated)	-20%	1	-60%	12µM*	-2	/
COCCNC(=O)c1cc2c(=O)[nH]c3ccccc3c2s1	-6%	-20	3%	?	4	1.2µM*
CC(=O)N(\C=C/C=C/C=C1\Sc2ccccc2C1=O)c1ccccc1	-26%	115*	/	?	59*	64%
CCN(C(=O)COC(=O)c1cnc(C)cn1)C1CCS(=O)(=O)C1 (configuration not stated)	/	/	/	-10%	/	3%
O=C(c1scc2c1CCCC2)N1CCCCC1	2%	25	-3%	17%	12	/
C/C(=N/NC(=O)CNC(=O)c1ccccn1)c1cccc([N+](=O)[O-])c1	-7%	-10	9%	13%	-1	20%
NC1=C(c2ccc([N+](=O)[O-])cc2)C(=O)CO1	4%	-62	-2%	2%	12	19%
Cc1csc(NC(=O)CSc2nc3nc(C)cc(C)n3n2)n1	/	/	/	-24%	/	-24%
SMILES	FBPA Giardia inh	Shiga toxin inh	NS1 inh	Pf growth 48h	Cycloheximide cs	Pf growth 96h
O=C(Nc1cccc(C(=O)NC2CC2)c1)c1ccc(Cl)c(S(=O)(=O)N2CCOCC2)c1	/	/	/	?	/	13µM*
Cc1[nH]c2ccccc2c1/C=N/NC(=O)CNC(=O)c1ccco1	1%	-27	-2%	0%	-2	12%
COc1ccc(-n2ncc3c(N4CCCCC4)ncnc32)cc1	-4%	-23	-17%	-66%	-6	-77%
CN1CCC[C@@H]1c1cccnc1.O=C(O)c1ccccc1O.O=C([OH2+])c1ccccc1O.O=C([OH2+])c1ccccc1O.[Mn]	/	/	-3%	/	/	/
CN(C)CCC(=O)N1c2ccccc2Sc2ccc(Cl)cc21	-3%	-6	0%	?	-8	16%
O=C(CN1CCN(S(=O)(=O)c2ccccc2)CC1)N1CCc2ccccc21	/	/	/	?	/	12µM*
Cc1cc(C)nc(SCC(=O)OCC(=O)Nc2ccccc2)n1	-6%	-8	5%	16%	-1	10%
Cc1c(O)ccc(C(=O)COc2ccc(F)cc2)c1O	-1%	i	-34%	-62%	38*	?
COC(=O)N1CCC2(CC1)CN(C(=O)Nc1cccc(C#N)c1)C2	7%	/	/	/	/	/
FC(F)(F)c1cccc(Sc2nc(-c3ccccc3)nnc2C(F)(F)F)c1	2%	14	5%	12µM*	0	?
CC(=O)Nc1ccc(NC(=O)CSc2nc3c(=O)n(C)c(=O)n(C)c3n2C)cc1	/	/	/	0%	/	-17%
COCCn1c(=O)c(CCc2ccccc2)nc2cnc(Oc3ccccc3)nc21	-5%	/	/	/	/	/
Cc1ccc(C(=O)CSc2nnc(-c3ccco3)o2)o1	-20%	56*	1%	32%	40*	/
Cc1cccc(NC(=O)CSc2nc3ccccc3nc2N2CCCCC2)c1	4%	3	0%	13µM*	-4	?
O=C(N1CCOCC1)N1CCN(c2nc(-c3ccccc3)cs2)CC1	0%	60	-8%	?	30*	/
COc1ccc(C(=O)Nc2ccccc2N2CCN(C(=O)c3ccccc3)CC2)cc1Br	/	-7	-17%	2.1µM*	-1	?
O=c1oc2ccccc2c(Nc2ccccc2O)c1[N+](=O)[O-]	0%	-20	-46%	?	6	-23%
COc1cccc(OC)c1C(=O)N1CCOCC1	0%	11	-2%	-8%	-2	15µM*
CCCC(=O)Nc1ccc(NC(=S)NC(=O)c2cccs2)cc1	-23%	51*	-5%	-12%	22	-3%
O=C(CCC(=O)Nc1ccc(Cl)cc1Cl)N/N=C/c1ccc([N+](=O)[O-])o1	?	38*	/	?	2	?
Cc1ccc(N/C=C(/C#N)c2ccsc2)cc1	-15%	132*	-42%	122%	41*	130%

Screening results from PubChem BioAssay.
